Reference: PubChem BioAssay (NCI)
This is part of a sample that, as a whole, favours compounds with a hit. Of some 79,000 tested, about 15% had one in any assay. Activity calls are given as the source filed them. Rule as the data show it: active = growth inhibition above about 70%; inactive = the rest. Where a SMILES comes first, the peptide text is derived from it. [ ]: non-standard residue; d: D form. ξ: configuration not given here. ξF = NC(Cc1ccccc1)C(=O)O

Assays:
[1] = NCI Yeast Anticancer Drug Screen. Data for the rad50 strain (AID 155);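 also: 0% = growth of vehicle-only cultures of the same strain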; details: S. cerevisiae rad50 strain growth inhibition; at 50.0 µM; stronger effect = higher value
Summary of the method: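 A DNA repair-deficient yeast mutant serves as the test organism; compound-induced growth inhibition is calculated against vehicle-treated cells.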

[2] = NCI Yeast Anticancer Drug Screen. Data for the mec2-1 strain (AID 157); details: S. cerevisiae mec2-1 strain, at 50.0 µM, stronger effect = higher value
Summary of the method: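 Readout is yeast growth inhibition, normalised to vehicle-treated controls, in the mec2-1 strain exposed to compound.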

[3] = NCI Yeast Anticancer Drug Screen. Data for the sgs1 mgt1 strain (AID 161);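 also: 0% = growth of cultures given vehicle only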; details: S. cerevisiae sgs1 mgt1 strain, at 50.0 µM, stronger effect = higher value
Summary of the method: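 Compounds are added to genetically altered yeast, and growth is compared with cultures given vehicle alone to give percent inhibition.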

[4] = NCI Yeast Anticancer Drug Screen. Data for the cln2 rad14 strain (AID 165);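 also: 0% = growth equal to vehicle treated cultures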; details: S. cerevisiae cln2 rad14 strain, at 50.0 µM, stronger effect = higher value
Summary of the method: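 Relative to vehicle controls, growth inhibition of compound-treated cln2 rad14 yeast was recorded.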

[5] = NCI Yeast Anticancer Drug Screen. Data for the bub3 strain (AID 167); details: S. cerevisiae bub3 mutant strain, at 50.0 µM, stronger effect = higher value
Summary of the method: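 Inhibition values come from growth of compound-treated mutant yeast normalised to vehicle-treated controls.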

[6] = NCI Yeast Anticancer Drug Screen. Data for the mlh1 rad18 strain (AID 175); details: S. cerevisiae mlh1 rad18 strain growth inhibition; at 50.0 µM; stronger effect = higher value
Summary of the method: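 Test agents were incubated with a yeast strain of defined genotype (DNA damage repair defect). Inhibition of growth was derived by comparison with vehicle-exposed cultures.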

Measured: growth inhibition

CCCCOC(=O)C(C)OP(=O)(OC(C)C(=O)OCCCC)OC(C)C(=O)OCCCC (stereo unspecified)
inactive: [1] -19.4% | [2] -5% | [3] 9.5% | [4] -26.1% | [5] -0.3% | [6] 16.2%

NC(=O)CNC(=O)C(CO)NC(=O)OCc1ccccc1 (stereo unspecified)
inactive: [1] 2.35% | [2] -10% | [3] 10.7% | [4] -6.2% | [5] -11.1% | [6] 0.3%

COc1ccc(C(=O)Nc2ccccc2CCC2CCCCN2C)cc1 (stereo unspecified)
inactive: [1] 29.2% | [2] 3% | [3] 10.3% | [4] 22.4% | [5] 1.15% | [6] 19%

O=C(OCc1ccccc1CN1CCOCC1)c1ccccc1
inactive: [1] 2.55% | [2] 16.4% | [3] 9.5% | [4] -11.9% | [5] -15.8% | [6] 8.3%

Brc1ccc(C2CC(c3cccc4ccccc34)=Nc3ccccc3S2)cc1 (stereo unspecified)
inactive: [1] -14.1% | [2] -2.45% | [3] -10.9% | [4] -29.2% | [5] 8.7% | [6] 18.1%

CCCc1cc(=O)oc2c3c(c4c(c12)OC(C)(C)CC4)O[C@H](C)C(C)C3O (stereo partly specified)
inactive: [1] 24.8% | [2] 11.6% | [3] 11.6% | [4] 26.1% | [5] 47.6% | [6] 35%

C#CCN(C)Cc1cc(OC)c(OC)c(OC)c1
inactive: [1] -43.2% | [2] -0.75% | [3] 6.55% | [4] -10.9% | [5] 7.65% | [6] 14.4%

c1ccc(CCN(c2ccccc2)c2ccccc2)cc1
inactive: [1] 21.1% | [2] -2.4% | [3] -11.2% | [4] 9.8% | [5] 7.55% | [6] 1.2%

CC(C)c1cc(C(C)C)c(B(c2ccccc2)c2ccccc2)c(C(C)C)c1B(c1ccccc1)c1ccccc1
inactive: [1] -13.7% | [2] 4.8% | [3] 18.4% | [4] 6.3% | [5] 6.35% | [6] 13.9%

CC1CC=C2CCCCC2(C)C1C (stereo unspecified)
inactive: [1] 8.7% | [2] 13.7% | [3] 16.2% | [4] -30.9% | [5] -40.6% | [6] 3.7%

C[C@H](CCC(c1ccccc1)c1ccccc1)[C@H]1CC[C@H]2[C@@H]3CC[C@@H]4C[C@H](O)CC[C@]4(C)C3=CC[C@]12C
inactive: [1] 1.7% | [2] -15.3% | [3] 4.1% | [4] 24.8% | [5] -1.75% | [6] 9.45%

COc1cc(NC(C)CNC(C)C)c2ncccc2c1 (stereo unspecified)
inactive: [1] -15.7% | [2] -4.85% | [3] -2.1% | [4] -34% | [5] 7% | [6] 2.1%

CN(C)C(=O)CCOc1cccc2ccccc12
inactive: [1] 16.6% | [2] -3.1% | [3] -16% | [4] -69.5% | [5] -20.8% | [6] 1%

COc1ccc(SC/C(=N\NOS(=O)(=O)c2ccc(C)cc2)c2ccccc2)cc1
active: [1] 85.1% | [3] 93.3% | [6] 87.7%
inactive: [2] 34.1% | [4] 61% | [5] 61%

CC(C)c1cccc(C(C)C)c1NC(=O)/C(Cc1nc2ccc(Cl)cc2[nH]c1=O)=N\NC(=O)C[N+](C)(C)C
inactive: [1] 17.7% | [2] 16.2% | [3] -12.3% | [4] 25.7% | [5] 26.9% | [6] 22.7%

NC(Cc1ccccc1)C(=O)NCC(=O)O (stereo unspecified) (H-[ξF]-Gly-OH)
inactive: [1] -7.45% | [2] 8.65% | [3] -6.35% | [4] -26.4% | [5] -11.7% | [6] -12.3%

O=C(Nc1ccc(S(=O)(=O)/N=c2\ncccn2C(=O)C(C(F)(F)F)C(F)(F)F)cc1)C(C(F)(F)F)C(F)(F)F
inactive: [1] -5% | [2] 11.9% | [3] -0.65% | [4] 22.2% | [5] 28.4% | [6] -26.8%

COc1cc2c(cc1OC)C1(CCBr)C3CC4C(=CCOC5CC(=O)N2C1C54)CN3C(=O)Cc1ccccc1 (stereo unspecified)
inactive: [1] 27.8% | [2] -11.9% | [3] -3.45% | [4] 7.4% | [5] 4.75% | [6] 3.7%

COC(=O)[C@]1(NC(=O)c2ccccc2)C[C@H]1C=O
inactive: [1] 21% | [2] 15.2% | [3] 14.4% | [4] 10.9% | [5] 9.6% | [6] -54.8%

COc1cc(C)nc2ccc(Cc3ccc4nc(C)cc(OC)c4c3)cc12
inactive: [1] 6.75% | [2] 6.8% | [3] -3% | [4] -14.2% | [5] 7.4% | [6] 25.6%

Cc1ccc(S(=O)(=O)Oc2c([N+](=O)[O-])cc(-c3ccccc3)cc2[N+](=O)[O-])cc1
inactive: [1] 47.8% | [2] 37.4% | [3] 63% | [4] 34.5% | [5] 0.7% | [6] 31%

CNc1ncnc2nc(C)c(C)nc12
inactive: [1] -14.1% | [2] 35.6% | [3] -7.4% | [4] 8.4% | [5] -6.05% | [6] 18.7%

C=C(C)Cc1c(C)c(Cl)cc(Cl)c1OC(=O)Nc1ccccc1
inactive: [1] 31.8% | [2] 9.6% | [3] 30.6% | [4] 9.35% | [5] 29.9% | [6] 19.7%

Nc1n[nH]c(CO)n1
inactive: [1] 7.3% | [2] 4.05% | [3] -6.6% | [4] 9.65% | [5] -14.8% | [6] -7.1%

CC(=O)Nc1ccc(CCc2ccc(NC(C)=O)cc2)cc1
inactive: [1] -2.9% | [2] -13.7% | [3] -7.3% | [4] -60.2% | [5] 5.6% | [6] -12.3%

CC(=O)c1cc(C(C)(C)C)ccc1O
inactive: [1] 17.8% | [2] 4.8% | [3] 7.8% | [4] 9.65% | [5] 26.1% | [6] 12.8%

CCC1=NS(=O)(=O)c2c(ncn2C)N1
inactive: [1] 11% | [2] 8.55% | [3] -5.6% | [4] 11.3% | [5] 0.15% | [6] 1.35%

CC(C)CCCC(C)C1CCC2C3CC=C4CC(OCCC(C)C)CCC4(C)C3CCC12C (stereo unspecified)
inactive: [1] 55.5% | [2] 66.7% | [3] 29.4%
active: [4] 84.3% | [5] 98.1% | [6] 90.4%

CCSC(SCC)C(O)C(O)C(O)C(C)O (stereo unspecified)
inactive: [1] 31.8% | [2] 1.55% | [3] 4% | [4] -34.1% | [5] -5.05% | [6] 6.55%

CC12CCC3C(CCC4CCCCC43C)C1CC/C2=N\O (stereo unspecified)
inactive: [2] 45.6% | [4] 39.8%
active: [1] 90.2% | [3] 79.8% | [5] 85.5% | [6] 96.5%

CC1(C)CCC(=O)OC1C[N+](=O)[O-] (stereo unspecified)
inactive: [1] 39.8% | [2] -10.8% | [3] 24.2% | [4] 11.8% | [5] 0.3% | [6] 39.4%

CSc1n[n+](-c2ccccc2)cs1
inactive: [1] 6.3% | [2] 6.15% | [3] 4.4% | [4] 6.9% | [5] 21.7% | [6] -3.35%

OC(c1ccccc1)(c1ccccc1)c1ccccc1C(O)(c1ccccc1)c1ccccc1
inactive: [1] 12.2% | [2] 1% | [3] 4.6% | [4] 10.8% | [5] -4.65% | [6] 12.8%

CC(C)(C)C(=O)CC(=O)C(C)(C)C.CC(C)(C)C(=O)CC(=O)C(C)(C)C.CC(C)(C)C(=O)CC(=O)C(C)(C)C.[Co]
inactive: [1] -10.1% | [2] -8.95% | [3] 21.4% | [4] 16% | [5] -0.6% | [6] 0.15%

Nc1cccc(OCC2CCCN3CCCCC23)c1 (stereo unspecified)
inactive: [1] 20% | [2] -17.9% | [3] 4.9% | [4] 2.45% | [5] 6.05% | [6] -64.8%

Cc1nc2cncnc2n(CCN2CCOCC2)c1=O
inactive: [1] 15.1% | [2] 16.2% | [3] 23.2% | [4] -2.35% | [5] -2.45% | [6] 20.4%

O=S(=O)(Nc1ccccc1C(O)c1ccccc1)c1ccccc1 (stereo unspecified)
inactive: [1] 35.5% | [2] 0.8% | [3] 12.3% | [4] -27% | [5] 13.5% | [6] 34.4%

O=C1OC(=O)C2CCCCC12 (stereo unspecified)
inactive: [1] 29.9% | [2] -11.9% | [3] -11.4% | [4] -48.3% | [5] 8.95% | [6] 18.9%

Nc1nc(N)nc(CCCCc2nc(N)nc(N)n2)n1
inactive: [1] -28.1% | [2] -16% | [3] -14.3% | [4] -15.7% | [5] -59.5% | [6] -21.5%

NC(=S)N1CC=CCC1
inactive: [1] -8.65% | [2] 0.9% | [3] -3.4% | [4] 7.95% | [5] 3.9% | [6] -6.8%

C=CC(CCCC(C=C)OC(C)=O)OC(C)=O (stereo unspecified)
inactive: [1] 2.2% | [2] -4.95% | [3] -0.65% | [4] -18.1% | [5] 5.6% | [6] 5.5%

CC(C)(C)C(=O)c1ccc(-c2ccccc2)cc1
inactive: [1] 17.4% | [2] -5.55% | [3] -6.45% | [4] -56.3% | [5] 6.7% | [6] -2.1%

C/C(O)=C(/N=Nc1ccc(-c2nc3ccc(C)c(S(=O)(=O)O)c3s2)cc1)C(=O)Nc1ccccc1
inactive: [1] 12.7% | [2] -22.5% | [3] 21.2% | [4] 16% | [5] 19.9% | [6] 26.9%

CC(C)(Oc1ccc(Cl)cc1)C(=O)NC1CC(C)(C)N(O)C(C)(C)C1
inactive: [1] -0.4% | [2] 4.95% | [3] -13.2% | [4] -48.5% | [5] -43.2% | [6] -18.4%

O=C(Nc1cccc(Cc2cccc(NC(=O)c3ccccc3)c2)c1)c1ccccc1
inactive: [1] 5.65% | [2] -1.9% | [3] -11.9% | [4] -41.1% | [5] -2.35% | [6] -0.35%

Cn1ncc2c(=S)nc[nH]c21
inactive: [1] -15.2% | [2] -4.9% | [3] -2.5% | [4] -18.2% | [5] 2.65% | [6] -13.8%
